Source: PubChem BioAssay (several laboratories)
In the library only some 1.5% were active in any assay of this set; here they are far more common.
IDE act: IDE (human) activation, cell-based | HEK cells, FAbeta-B cleavage, fluorescence polarization; 0% vehicle, 100% cell-free pure enzyme wells | activation, % at 5.96 µM | 340,000 tested, 0.073% active;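 active means activation above the mean of all tested compounds plus 3 SD, set per screening campaign, cut at about 17% in these data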
Target sequence (P14735 whole entry, looked up): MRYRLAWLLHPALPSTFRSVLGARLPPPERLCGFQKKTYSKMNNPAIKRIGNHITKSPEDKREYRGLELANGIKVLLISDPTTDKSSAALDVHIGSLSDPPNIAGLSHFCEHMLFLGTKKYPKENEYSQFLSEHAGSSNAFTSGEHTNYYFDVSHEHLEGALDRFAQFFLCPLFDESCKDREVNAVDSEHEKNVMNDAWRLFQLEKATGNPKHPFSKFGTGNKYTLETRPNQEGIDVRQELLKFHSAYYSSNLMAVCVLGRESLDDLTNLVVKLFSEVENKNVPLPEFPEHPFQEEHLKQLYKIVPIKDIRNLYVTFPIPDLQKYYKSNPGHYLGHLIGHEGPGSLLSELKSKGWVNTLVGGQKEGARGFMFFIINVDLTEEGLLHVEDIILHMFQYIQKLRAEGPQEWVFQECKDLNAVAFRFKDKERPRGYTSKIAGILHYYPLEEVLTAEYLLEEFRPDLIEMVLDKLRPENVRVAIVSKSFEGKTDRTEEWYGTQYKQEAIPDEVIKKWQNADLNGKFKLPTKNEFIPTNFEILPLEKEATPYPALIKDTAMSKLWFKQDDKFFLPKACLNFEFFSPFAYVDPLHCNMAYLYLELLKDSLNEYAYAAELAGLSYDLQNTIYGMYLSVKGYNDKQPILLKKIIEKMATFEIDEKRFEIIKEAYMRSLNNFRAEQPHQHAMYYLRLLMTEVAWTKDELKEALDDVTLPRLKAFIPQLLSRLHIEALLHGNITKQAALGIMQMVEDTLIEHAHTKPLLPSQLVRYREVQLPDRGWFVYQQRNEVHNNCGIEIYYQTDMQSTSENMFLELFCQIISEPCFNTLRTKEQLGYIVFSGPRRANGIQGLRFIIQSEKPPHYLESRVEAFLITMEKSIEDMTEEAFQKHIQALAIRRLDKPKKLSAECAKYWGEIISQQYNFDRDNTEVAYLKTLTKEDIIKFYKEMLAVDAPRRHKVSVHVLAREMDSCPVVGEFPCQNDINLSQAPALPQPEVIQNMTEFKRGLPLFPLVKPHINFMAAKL
cardiac RTF act: cardiac RTF calcium sensitization; AID 493008; activation, % at 7.2 µM; 340,000 tested, 0.24% active; IANBD-labeled TnC RTF fluorescence at EC20 calcium; 0% EC20 calcium, 100% full calcium; P19429+P45379;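 active means activation above the mean over all tested compounds plus 3 SD, cut at about 30% in these data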;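 further: rise in fluorescence read as greater calcium sensitivity of cardiac thin filaments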
IDE inh: inhibits human insulin-degrading enzyme in HEK cells. P14735. FAbetaB cleavage, fluorescence polarization. inhibition, % at 5.59 µM. 320,000 tested, 0.41% active. AID 434962;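 active means percent inhibition above the average of all tested compounds plus 3 SD, set per screening campaign, cut at about 16% in these data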;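 further: IDE supplied by intact live HEK cells; FP after avidin binding of uncleaved biotin substrate so inhibition keeps polarization high; 0% = DMSO wells and 100% = 60 µM reference IDE inhibitor Ii1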
CRFR2-BP ag: agonists of human CRF-binding protein/CRF-R2 receptor complex | activation, % at 13.2 µM | HEK293 CRF-R2/CRF-BP, calcium dye fluorescence (FLIPR); percent of saturating CRF peptide response | 350,000 tested, 0.46% active | AID 588473;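 active means activation of at least 50%, plus an integration ratio under a set limit after plate pattern correction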;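 further: plate controls were neutral control wells without compound for no effect and CRF at EC100 for full effect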
CRFBP-R2 block: antagonists of CRF-binding protein/CRF-R2 receptor complex | HEK293 CRF-R2/CRF-BP, CRF-induced calcium fluorescence | inhibition, % at 11.8 µM | 350,000 tested, 0.59% active;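 active means inhibition of the ligand-induced calcium signal above about 50% at the single tested concentration, limit read from the data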
RTF Ca sens inh: cardiac RTF calcium desensitization | P19429+P45379 | IANBD-labeled cardiac RTF, Ca2+ fluorescence | inhibition, % at 7.15 µM | 340,000 tested, 0.12% active | AID 493244;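 active means inhibition above the mean inhibition of all tested compounds plus 3 SD, cut at about 17% in these data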;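 further: assay run at fixed EC70 calcium of 1.6 mM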
IDE inh confirm: cellular human IDE inhibition, confirmation; shares compounds with IDE inh; HEK cells, FAbetaB cleavage, fluorescence polarization; inhibition, % at 5.59 µM; 1,200 tested, 51% active;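 active means mean inhibition across triplicate wells above the cutoff set by the earlier primary insulin-degrading enzyme screen, cut at about 16% in these data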;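 further: 0% = DMSO wells and 100% = 60 µM reference IDE inhibitor Ii1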
HEK cytotox: HEK cell cytotoxicity, counter-screen for IDE inhibitors. shares compounds with IDE inh. inhibition, % at 5.59 µM. HEK293 cytotoxicity, ATP luminescence. 1,200 tested, 28% active; in the data active means inhibition above about 22%;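 further: 0% = vehicle wells and 100% = reference cytotoxic drug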
* = called active by the depositor; i = inactive; . = not tested or not shown.

SMILES | IDE act | cardiac RTF act | IDE inh | CRFR2-BP ag | CRFBP-R2 block | RTF Ca sens inh | IDE inh confirm | HEK cytotox
CC/C(=C\C=C\[C@@H]1C=C[C@@H]2CCC[C@H]2[C@@H]1C(=O)c1ccc[nH]1)[C@@H]1O[C@@H]([C@@H](C)C(=O)O)CC[C@@H]1C | . | . | 1.8 | 66.9* | 21.6 | . | . | .
O=c1cc(C(F)(F)F)c2cc3c4c(c2o1)CCCN4CCC3 | -94.0 | 544.9* | 127.9* | 173.2* | -133.9 | i | 25.9* | 19.0
c1coc(CN2Cc3ccccc3-n3nncc3C2)c1 | . | . | . | -1.0 | -9.8 | . | . | .
COc1cc(/C=C/c2nc3ccccc3c(=O)n2-c2ccccc2O)ccc1O | -61.1 | 9.6 | 60.5* | 12.3 | -13.2 | -10.9 | 128.0* | 15.2
COc1ccc(CN2C(=O)NC(=O)/C(=C/c3ccoc3)C2=O)cc1 | -35.0 | 20.2 | 26.6* | 9.9 | 51.3* | -61.6 | 9.3 | 3.6
C[n+]1c(-c2ccccc2)c2cc(N)ccc2c2ccc(N)cc21 | 7.5 | -0.7 | 3.8 | 23.5 | -26.5 | -4.8 | . | .
Cn1cc(C(=O)c2ccccc2)c2ccccc21 | 6.0 | -3.9 | -1.9 | -10.7 | 52.8* | -0.6 | . | .
C[C@]12CC[C@@H](O)CC1=CC(=O)C1C2CC[C@]2(C)C(=O)[C@H](O)CC12 (some centres not stated) | . | . | . | 0.2 | -4.3 | . | . | .
O=C1NC(=O)N(Cc2ccc(F)cc2)C(=O)/C1=C\C=C\c1ccco1 | -18.1 | 7.7 | 18.6* | 11.2 | -59.2 | -20.9 | 8.9 | 12.1
COc1ccccc1-n1c(/C=C/c2ccc(O)cc2)nc2ccccc2c1=O | -81.3 | -1.2 | 89.7* | 7.7 | -3.8 | -13.9 | 127.6* | 13.0
S=P(NCCSCc1ccccc1)(N1CC1)N1CC1 | -3.2 | 0.8 | . | 3.3 | 11.3 | 1.6 | . | .
O=c1c2ccccc2nc(/C=C/c2ccc(O)c(O)c2)n1-c1ccccc1 | -127.7 | 6.2 | 170.0* | 6.2 | -16.0 | -2.0 | 101.6* | 21.3
CCCC1(CC(C)C)C(=O)NC(=S)NC1=O | 3.3 | -2.2 | . | -0.8 | 6.8 | -4.3 | . | .
NC(Cc1ccc(O)cc1)C(=O)NN=Cc1ccc(N(CCCl)CCCl)cc1 (configuration not stated) | -0.9 | 2.5 | . | 1.3 | 60.1* | -1.1 | . | .
O=[N+]([O-])c1ccc(NCc2ccccc2)c2nonc12 | . | . | 34.2* | 493.2* | i | . | 25.9* | 16.4
COc1ccc(CN2C(=O)NC(=O)/C(=C/c3cc(OC)c(OC)c(OC)c3)C2=O)cc1 | -0.9 | 6.7 | 2.0 | 12.8 | 0.4 | -2.1 | . | .
CC(=O)N1Cc2cnnn2-c2ccccc2C1C#N (configuration not stated) | 2.5 | 6.8 | . | -0.4 | -6.4 | -10.4 | . | .
Cn1c(O)c(/C=C/C=Nc2ccccc2)c(=O)n(C)c1=S | -17.1 | 29.4 | 27.3* | 55.0* | -106.0 | -39.4 | 44.6* | 4.6
CC1(C)OC(c2ccccc2)=C/C(=C/C=C2C(=O)NC(=S)NC2=O)O1 | . | . | 20.8* | 144.4* | -193.9 | . | 141.5* | 13.7
Cc1cccc(-n2c(O)c(/C=C/C=Nc3ccccc3)c(=O)[nH]c2=O)c1 | -49.0 | 77.1* | 37.7* | 55.8* | -52.0 | -100.5 | 56.4* | 8.4
c1ccc(C2CC3CC4(CCCC4)N2O3)cc1 (configuration not stated) | 18.2* | -2.4 | -0.7 | 3.6 | -63.6 | -0.8 | . | .
C[C@]1(O)CCC2C3CC[C@H]4C[C@@H](OC(=O)[C@@H](N)CCCCN)CC[C@]4(C)C3CC[C@@]21C (some centres not stated) | . | . | . | -0.1 | -38.0 | . | . | .
O=C1NC(=O)N(c2ccc3c(c2)OCO3)C(=O)/C1=C\c1ccc(N2CCCCC2)o1 | -33.8 | 50.2* | 18.7* | 73.4* | -37.9 | -88.2 | 20.7* | 14.0
O=[N+]([O-])c1ccc(NCc2ccc(Cl)cc2)c2ccncc12 | -1.4 | 0.2 | 3.8 | -1.4 | 12.5 | -13.3 | . | .
O=[N+]([O-])c1ccc(N2CCOCC2)c2c1no[n+]2[O-] | . | . | . | -3.0 | -8.7 | . | . | .
O=C1NC(=O)C(Nc2ccccc2)C(=O)N1 | 3.4 | -5.9 | . | 2.5 | 4.0 | -0.3 | . | .
O=C1NC(=O)N(c2cccc(Br)c2)C(=O)/C1=C/c1ccsc1 | 0.8 | 1.2 | 22.0* | 1.0 | -8.6 | 6.2 | 6.4 | 4.9
O=C1NC(=S)NC(=O)C1=Cc1cccc2cc3ccccc3cc12 | -5.5 | 6.3 | . | 1.1 | 1.1 | -5.9 | . | .
CC1CC2(C)C(CCC3C2CCC2(C)C(OP(=O)(N4CC4)N4CC4)CCC32)CC1=O (configuration not stated) | 4.5 | 0.4 | . | 3.1 | 36.0 | -2.7 | . | .
